# Experimental data published in PMC7862700, “An all-to-all approach to the identification of sequence-specific readers for epigenetic DNA modifications on cytosine”.
# Legend:
# Test in all cases: DAPPL (digital affinity profiling via proximity ligation, sequencing); 10 mM Tris-HCl pH 7.5, 50 mM NaCl, 1 mM DTT, 4% glycerol, room temperature, 30 min; GST-TFs on glutathione beads, 16-mer random dsDNA library, 0.1% formaldehyde crosslink after washing; high values mean tight binding
# [1] = molecular target: T1, FEV (Homo sapiens, UniProt Q99581 1-238); settings: protein: recombinant; tags: N-terminal GST; dsDNA, one strand shown
# T1 sequence: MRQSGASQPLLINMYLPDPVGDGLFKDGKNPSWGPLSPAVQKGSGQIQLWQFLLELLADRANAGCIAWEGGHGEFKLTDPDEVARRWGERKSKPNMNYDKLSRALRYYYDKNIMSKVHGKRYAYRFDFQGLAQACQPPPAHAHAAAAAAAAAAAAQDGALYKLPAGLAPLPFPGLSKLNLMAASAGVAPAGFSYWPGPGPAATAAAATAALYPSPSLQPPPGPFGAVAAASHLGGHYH
# Procedure, shortened: (§1)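 The binding signal reported is, for every hexamer, its read frequency for a factor over its read frequency for the tag-only sample. Reads came from pools of yeast-expressed, GST-fused human transcription factors on glutathione beads, barcoded with DNA and mixed with that sample, which were incubated with 200 nmole of a random double-stranded 16-mer DNA library in Tris/NaCl/DTT/glycerol buffer at room temperature for 30 min. After washing, the pools were crosslinked with 0.1% formaldehyde, proximity-ligated with BsaI/T4 ligase for 1 h at 37 °C, PCR-amplified and sequenced on an Illumina NextSeq500.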
# [2] = molecular target: ETV5 (Homo sapiens, UniProt P41161 1-510); settings: protein: recombinant; tags: N-terminal GST; dsDNA, one strand shown
# ETV5, sequence (P41161 whole entry): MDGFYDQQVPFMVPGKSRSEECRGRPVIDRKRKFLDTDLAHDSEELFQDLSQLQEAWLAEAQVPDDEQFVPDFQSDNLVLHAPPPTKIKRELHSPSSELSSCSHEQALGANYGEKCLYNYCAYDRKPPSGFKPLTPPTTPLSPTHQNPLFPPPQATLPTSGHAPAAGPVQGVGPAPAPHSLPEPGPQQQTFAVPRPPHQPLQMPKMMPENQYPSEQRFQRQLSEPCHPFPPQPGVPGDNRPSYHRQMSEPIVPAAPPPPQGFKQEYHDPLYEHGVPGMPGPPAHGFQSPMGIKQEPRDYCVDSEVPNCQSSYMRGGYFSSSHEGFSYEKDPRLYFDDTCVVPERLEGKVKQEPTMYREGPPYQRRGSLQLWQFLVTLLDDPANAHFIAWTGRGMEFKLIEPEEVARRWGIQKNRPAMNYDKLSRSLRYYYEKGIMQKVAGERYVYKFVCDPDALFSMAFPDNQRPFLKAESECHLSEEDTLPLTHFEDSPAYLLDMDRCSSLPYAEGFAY
# Procedure, shortened: as §1
# [3] = molecular target: HSF1 (Homo sapiens, UniProt Q00613 1-529); settings: protein: recombinant; tags: N-terminal GST; chain copies: 3; dsDNA, one strand shown
# HSF1, sequence (Q00613 whole entry): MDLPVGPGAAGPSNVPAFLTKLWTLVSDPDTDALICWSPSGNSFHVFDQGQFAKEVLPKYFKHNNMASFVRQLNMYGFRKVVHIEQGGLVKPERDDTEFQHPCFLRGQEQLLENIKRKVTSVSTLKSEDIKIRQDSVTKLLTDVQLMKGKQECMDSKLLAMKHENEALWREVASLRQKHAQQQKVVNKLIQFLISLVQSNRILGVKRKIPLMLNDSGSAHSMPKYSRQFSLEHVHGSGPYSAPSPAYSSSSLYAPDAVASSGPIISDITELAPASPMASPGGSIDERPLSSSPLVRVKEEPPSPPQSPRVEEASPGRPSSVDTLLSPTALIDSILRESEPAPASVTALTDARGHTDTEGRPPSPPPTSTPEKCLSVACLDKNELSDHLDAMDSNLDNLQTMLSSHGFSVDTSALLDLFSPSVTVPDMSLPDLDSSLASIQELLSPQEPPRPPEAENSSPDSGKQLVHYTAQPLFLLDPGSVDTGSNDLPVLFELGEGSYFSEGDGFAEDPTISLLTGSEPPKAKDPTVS
# Procedure, shortened: as §1
# [4] = molecular target: T2, SPIC (Homo sapiens, UniProt Q8N5J4 1-248); settings: protein: recombinant; tags: N-terminal GST; dsDNA, one strand shown
# T2 sequence: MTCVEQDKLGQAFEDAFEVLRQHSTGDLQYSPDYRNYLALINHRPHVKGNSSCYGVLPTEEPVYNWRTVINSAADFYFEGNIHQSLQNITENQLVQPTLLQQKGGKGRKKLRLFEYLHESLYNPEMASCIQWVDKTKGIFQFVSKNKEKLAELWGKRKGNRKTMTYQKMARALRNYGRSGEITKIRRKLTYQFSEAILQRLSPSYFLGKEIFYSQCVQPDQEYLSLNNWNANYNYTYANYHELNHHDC
# Procedure, shortened: as §1
# [5] = molecular target: ELF4 (Homo sapiens, UniProt Q99607 1-663); settings: protein: recombinant; tags: N-terminal GST; dsDNA, one strand shown
# ELF4, sequence (Q99607 whole entry): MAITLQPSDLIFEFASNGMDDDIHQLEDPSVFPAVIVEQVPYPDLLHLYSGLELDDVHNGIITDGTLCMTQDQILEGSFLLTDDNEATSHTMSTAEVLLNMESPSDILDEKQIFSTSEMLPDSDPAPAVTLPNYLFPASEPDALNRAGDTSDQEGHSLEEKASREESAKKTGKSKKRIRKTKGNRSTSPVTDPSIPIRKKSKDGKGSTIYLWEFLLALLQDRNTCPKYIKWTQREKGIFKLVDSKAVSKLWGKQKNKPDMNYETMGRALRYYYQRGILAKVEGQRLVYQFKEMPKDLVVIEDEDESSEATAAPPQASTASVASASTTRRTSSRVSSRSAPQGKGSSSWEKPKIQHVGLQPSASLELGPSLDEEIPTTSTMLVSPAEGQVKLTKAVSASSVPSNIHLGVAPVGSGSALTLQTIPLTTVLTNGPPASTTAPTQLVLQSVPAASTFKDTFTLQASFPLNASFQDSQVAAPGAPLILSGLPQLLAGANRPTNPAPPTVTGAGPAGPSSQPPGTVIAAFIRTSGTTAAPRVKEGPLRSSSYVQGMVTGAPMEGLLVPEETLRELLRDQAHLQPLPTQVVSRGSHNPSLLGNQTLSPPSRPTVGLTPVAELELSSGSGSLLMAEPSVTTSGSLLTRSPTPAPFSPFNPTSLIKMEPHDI
# Procedure, shortened: as §1
# [6] = molecular target: T3, ELK4 (Homo sapiens, UniProt P28324-2 1-405); settings: protein: recombinant; tags: N-terminal GST; dsDNA, one strand shown
# T3 sequence: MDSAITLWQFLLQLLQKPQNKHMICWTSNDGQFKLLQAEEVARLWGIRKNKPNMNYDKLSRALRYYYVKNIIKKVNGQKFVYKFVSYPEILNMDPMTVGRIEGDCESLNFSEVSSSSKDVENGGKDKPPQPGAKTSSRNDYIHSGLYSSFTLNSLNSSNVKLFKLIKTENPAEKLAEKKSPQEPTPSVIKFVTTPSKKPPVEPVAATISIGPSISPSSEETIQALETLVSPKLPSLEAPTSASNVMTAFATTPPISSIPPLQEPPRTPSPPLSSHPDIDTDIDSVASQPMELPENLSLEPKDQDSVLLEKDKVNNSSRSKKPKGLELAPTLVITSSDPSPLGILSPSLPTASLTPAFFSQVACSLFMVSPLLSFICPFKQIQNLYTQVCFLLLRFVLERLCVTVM
# Procedure, shortened: as §1
# [7] = molecular target: T4, ETV2 (Homo sapiens, UniProt O00321 1-342); settings: protein: recombinant; tags: N-terminal GST; dsDNA, one strand shown
# T4 sequence: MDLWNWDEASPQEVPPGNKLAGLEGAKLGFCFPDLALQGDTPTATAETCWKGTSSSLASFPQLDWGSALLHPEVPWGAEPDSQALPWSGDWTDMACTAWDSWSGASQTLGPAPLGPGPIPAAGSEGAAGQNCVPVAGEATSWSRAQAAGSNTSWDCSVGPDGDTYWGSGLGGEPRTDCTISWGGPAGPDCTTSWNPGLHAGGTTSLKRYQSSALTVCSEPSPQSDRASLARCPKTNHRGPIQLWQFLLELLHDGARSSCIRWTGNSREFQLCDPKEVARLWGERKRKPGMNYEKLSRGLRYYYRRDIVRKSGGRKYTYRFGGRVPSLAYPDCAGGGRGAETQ
# Procedure, shortened: as §1
# [8] = molecular target: T5, ELF3 (Homo sapiens, UniProt P78545 1-371); settings: protein: recombinant; tags: N-terminal GST; dsDNA, one strand shown
# T5 sequence: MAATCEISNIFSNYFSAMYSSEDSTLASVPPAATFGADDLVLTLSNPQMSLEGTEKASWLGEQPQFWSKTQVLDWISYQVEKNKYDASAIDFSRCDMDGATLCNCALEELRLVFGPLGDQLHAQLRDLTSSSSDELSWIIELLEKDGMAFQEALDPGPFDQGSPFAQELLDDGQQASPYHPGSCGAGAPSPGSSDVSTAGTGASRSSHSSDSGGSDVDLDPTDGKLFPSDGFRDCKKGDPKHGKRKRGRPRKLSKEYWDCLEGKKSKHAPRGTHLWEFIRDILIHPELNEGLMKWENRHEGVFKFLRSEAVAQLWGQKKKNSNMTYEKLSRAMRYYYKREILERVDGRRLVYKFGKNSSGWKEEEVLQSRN
# Procedure, shortened: as §1
# [9] = molecular target: CRX (Homo sapiens, UniProt O43186 1-299); settings: protein: recombinant; tags: N-terminal GST; dsDNA, one strand shown
# CRX, sequence (O43186 whole entry): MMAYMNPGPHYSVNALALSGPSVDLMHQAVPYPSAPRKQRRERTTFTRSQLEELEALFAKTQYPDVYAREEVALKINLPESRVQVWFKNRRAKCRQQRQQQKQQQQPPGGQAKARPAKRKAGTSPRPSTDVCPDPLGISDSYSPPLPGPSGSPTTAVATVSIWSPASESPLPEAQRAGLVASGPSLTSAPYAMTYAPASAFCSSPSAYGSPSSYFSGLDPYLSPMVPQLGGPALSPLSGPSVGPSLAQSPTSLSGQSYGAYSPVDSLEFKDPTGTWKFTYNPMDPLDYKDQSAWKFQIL
# Procedure, shortened: as §1
# [10] = molecular target: ETV1 (Homo sapiens, UniProt P50549 1-477); settings: protein: recombinant; tags: N-terminal GST; dsDNA, one strand shown
# ETV1, sequence (P50549 whole entry): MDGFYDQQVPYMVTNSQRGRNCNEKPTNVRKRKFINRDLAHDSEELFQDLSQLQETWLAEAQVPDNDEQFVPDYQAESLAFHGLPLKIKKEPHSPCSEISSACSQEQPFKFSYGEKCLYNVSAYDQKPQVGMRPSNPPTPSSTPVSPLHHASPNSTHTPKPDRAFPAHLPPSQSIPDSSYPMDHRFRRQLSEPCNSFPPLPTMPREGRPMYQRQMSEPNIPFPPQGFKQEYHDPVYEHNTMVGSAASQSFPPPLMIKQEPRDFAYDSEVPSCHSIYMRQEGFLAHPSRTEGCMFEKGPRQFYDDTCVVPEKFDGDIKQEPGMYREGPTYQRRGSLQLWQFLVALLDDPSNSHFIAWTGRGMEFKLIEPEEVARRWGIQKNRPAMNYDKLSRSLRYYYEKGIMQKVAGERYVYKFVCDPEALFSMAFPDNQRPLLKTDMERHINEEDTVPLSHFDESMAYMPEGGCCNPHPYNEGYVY
# Procedure, shortened: as §1
# [11] = molecular target: T6, ERF (Homo sapiens, UniProt P50548 1-548); settings: protein: recombinant; tags: N-terminal GST; dsDNA, one strand shown
# T6 sequence: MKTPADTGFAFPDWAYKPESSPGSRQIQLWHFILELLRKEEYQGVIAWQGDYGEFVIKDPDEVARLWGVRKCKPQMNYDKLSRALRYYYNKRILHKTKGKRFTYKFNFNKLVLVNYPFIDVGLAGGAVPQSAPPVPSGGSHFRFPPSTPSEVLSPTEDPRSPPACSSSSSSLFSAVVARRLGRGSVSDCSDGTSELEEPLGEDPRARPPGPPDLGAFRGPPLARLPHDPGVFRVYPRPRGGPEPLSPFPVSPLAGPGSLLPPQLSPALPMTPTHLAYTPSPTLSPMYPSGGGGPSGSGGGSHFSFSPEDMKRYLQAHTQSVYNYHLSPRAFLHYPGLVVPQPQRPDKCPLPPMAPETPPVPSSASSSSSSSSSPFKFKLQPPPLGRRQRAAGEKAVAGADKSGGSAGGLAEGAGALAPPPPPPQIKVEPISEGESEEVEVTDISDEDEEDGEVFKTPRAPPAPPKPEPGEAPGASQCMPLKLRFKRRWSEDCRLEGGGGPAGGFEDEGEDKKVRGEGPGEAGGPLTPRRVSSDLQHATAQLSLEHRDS
# Procedure, shortened: as §1
# [12] = molecular target: T7, ETV3L (Homo sapiens, UniProt Q6ZN32 1-361); settings: protein: recombinant; tags: N-terminal GST; dsDNA, one strand shown
# T7 sequence: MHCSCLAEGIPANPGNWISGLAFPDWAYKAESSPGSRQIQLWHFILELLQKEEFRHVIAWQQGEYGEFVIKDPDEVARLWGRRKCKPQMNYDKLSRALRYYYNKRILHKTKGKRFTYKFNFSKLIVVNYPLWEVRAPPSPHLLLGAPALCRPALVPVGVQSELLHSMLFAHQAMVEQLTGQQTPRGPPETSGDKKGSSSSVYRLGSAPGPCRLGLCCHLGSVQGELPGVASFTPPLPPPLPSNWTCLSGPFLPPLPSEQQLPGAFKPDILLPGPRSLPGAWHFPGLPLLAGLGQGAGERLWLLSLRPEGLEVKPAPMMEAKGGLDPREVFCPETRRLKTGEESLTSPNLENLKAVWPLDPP
# Procedure, shortened: as §1
# [13] = molecular target: T8, ETS2 (Homo sapiens, UniProt P15036 1-469); settings: protein: recombinant; tags: N-terminal GST; dsDNA, one strand shown
# T8 sequence: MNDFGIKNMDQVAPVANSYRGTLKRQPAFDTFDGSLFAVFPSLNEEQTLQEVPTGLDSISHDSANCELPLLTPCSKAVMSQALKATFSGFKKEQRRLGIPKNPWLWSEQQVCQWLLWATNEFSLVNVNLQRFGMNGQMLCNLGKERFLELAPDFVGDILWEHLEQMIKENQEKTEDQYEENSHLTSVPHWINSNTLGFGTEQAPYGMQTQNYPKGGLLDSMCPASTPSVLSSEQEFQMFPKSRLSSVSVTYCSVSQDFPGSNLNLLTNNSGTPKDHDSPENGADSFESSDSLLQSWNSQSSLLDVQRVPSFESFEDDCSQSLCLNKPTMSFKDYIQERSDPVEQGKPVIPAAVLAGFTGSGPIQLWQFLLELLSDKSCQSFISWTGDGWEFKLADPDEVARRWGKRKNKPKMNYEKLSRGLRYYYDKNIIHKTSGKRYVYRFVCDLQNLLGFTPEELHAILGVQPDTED
# Procedure, shortened: as §1
# [14] = molecular target: T9, SPDEF (Homo sapiens, UniProt O95238 1-335); settings: protein: recombinant; tags: N-terminal GST; dsDNA, one strand shown
# T9 sequence: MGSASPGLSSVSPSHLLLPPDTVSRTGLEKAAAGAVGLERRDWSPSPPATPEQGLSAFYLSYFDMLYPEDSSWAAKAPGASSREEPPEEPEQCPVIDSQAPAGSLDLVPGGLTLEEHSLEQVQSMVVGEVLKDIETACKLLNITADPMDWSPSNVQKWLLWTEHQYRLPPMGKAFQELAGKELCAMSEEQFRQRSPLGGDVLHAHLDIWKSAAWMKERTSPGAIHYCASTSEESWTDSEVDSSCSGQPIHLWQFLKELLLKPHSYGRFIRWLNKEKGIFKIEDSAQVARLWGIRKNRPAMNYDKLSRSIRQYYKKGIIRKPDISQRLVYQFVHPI
# Procedure, shortened: as §1
# [15] = molecular target: T10, ETV7 (Homo sapiens, UniProt Q9Y603 1-341); settings: protein: recombinant; tags: N-terminal GST; dsDNA, one strand shown
# T10 sequence: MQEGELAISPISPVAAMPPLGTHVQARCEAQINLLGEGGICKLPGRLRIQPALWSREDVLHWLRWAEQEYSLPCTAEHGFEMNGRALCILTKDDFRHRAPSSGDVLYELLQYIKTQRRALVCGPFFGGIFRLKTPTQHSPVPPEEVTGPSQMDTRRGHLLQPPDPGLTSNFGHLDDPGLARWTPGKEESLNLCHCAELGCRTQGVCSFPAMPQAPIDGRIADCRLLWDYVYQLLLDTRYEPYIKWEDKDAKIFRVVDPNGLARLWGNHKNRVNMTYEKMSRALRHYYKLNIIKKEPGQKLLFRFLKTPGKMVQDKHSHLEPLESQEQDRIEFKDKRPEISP
# Procedure, shortened: as §1
# [16] = molecular target: T11, ELF5 (Homo sapiens, UniProt Q9UKW6-2 1-255); settings: protein: recombinant; tags: N-terminal GST; dsDNA, one strand shown
# T11 sequence: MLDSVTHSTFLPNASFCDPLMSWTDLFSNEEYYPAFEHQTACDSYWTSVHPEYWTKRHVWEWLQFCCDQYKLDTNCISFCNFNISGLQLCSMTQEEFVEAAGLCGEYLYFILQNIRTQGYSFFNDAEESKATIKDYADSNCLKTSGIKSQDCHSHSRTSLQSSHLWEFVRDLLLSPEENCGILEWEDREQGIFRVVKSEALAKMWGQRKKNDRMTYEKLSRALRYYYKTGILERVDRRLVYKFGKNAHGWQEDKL
# Procedure, shortened: as §1
# [17] = molecular target: T12, ETV3 (Homo sapiens, UniProt P41162-2 1-143); settings: protein: recombinant; tags: N-terminal GST; dsDNA, one strand shown
# T12 sequence: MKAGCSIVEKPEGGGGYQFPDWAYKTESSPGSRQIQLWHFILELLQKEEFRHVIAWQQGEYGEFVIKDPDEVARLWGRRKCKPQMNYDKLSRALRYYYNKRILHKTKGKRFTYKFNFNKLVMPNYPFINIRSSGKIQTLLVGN
# Procedure, shortened: as §1
# [18] = molecular target: ETV6 (Homo sapiens, UniProt P41212 1-452); settings: protein: recombinant; tags: N-terminal GST; dsDNA, one strand shown
# ETV6, sequence (P41212 whole entry): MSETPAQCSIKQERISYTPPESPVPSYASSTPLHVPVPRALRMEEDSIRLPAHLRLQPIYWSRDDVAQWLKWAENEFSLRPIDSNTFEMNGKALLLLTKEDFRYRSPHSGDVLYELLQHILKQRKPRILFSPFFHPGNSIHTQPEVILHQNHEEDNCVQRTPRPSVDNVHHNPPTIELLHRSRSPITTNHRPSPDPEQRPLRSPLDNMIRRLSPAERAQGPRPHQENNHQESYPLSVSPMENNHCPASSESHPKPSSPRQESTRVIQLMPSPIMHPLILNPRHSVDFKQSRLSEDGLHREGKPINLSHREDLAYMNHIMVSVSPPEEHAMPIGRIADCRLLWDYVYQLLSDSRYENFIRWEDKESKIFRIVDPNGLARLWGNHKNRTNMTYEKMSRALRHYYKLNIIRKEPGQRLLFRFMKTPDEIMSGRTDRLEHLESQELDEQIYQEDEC
# Procedure, shortened: as §1
sequence,measurement,setting,value
CGCTTT,binding signal,[1],"1.18 fold enrichment (6-mer frequency, TF over GST control)"
same,binding signal,[2],"1.21 fold enrichment (6-mer frequency, TF over GST control)"
same,binding signal,[3],"1.11 fold enrichment (6-mer frequency, TF over GST control)"
same,binding signal,[4],"1.17 fold enrichment (6-mer frequency, TF over GST control)"
same,binding signal,[5],"1.31 fold enrichment (6-mer frequency, TF over GST control)"
same,binding signal,[6],"1.17 fold enrichment (6-mer frequency, TF over GST control)"
same,binding signal,[7],"1.09 fold enrichment (6-mer frequency, TF over GST control)"
same,binding signal,[8],"1.22 fold enrichment (6-mer frequency, TF over GST control)"
same,binding signal,[9],"1.37 fold enrichment (6-mer frequency, TF over GST control)"
same,binding signal,[10],"1.4 fold enrichment (6-mer frequency, TF over GST control)"
same,binding signal,[11],"1.24 fold enrichment (6-mer frequency, TF over GST control)"
same,binding signal,[12],"1.26 fold enrichment (6-mer frequency, TF over GST control)"
same,binding signal,[13],"1.36 fold enrichment (6-mer frequency, TF over GST control)"
same,binding signal,[14],"1.2 fold enrichment (6-mer frequency, TF over GST control)"
same,binding signal,[15],"1.4 fold enrichment (6-mer frequency, TF over GST control)"
same,binding signal,[16],"1.25 fold enrichment (6-mer frequency, TF over GST control)"
same,binding signal,[17],"1.3 fold enrichment (6-mer frequency, TF over GST control)"
same,binding signal,[18],"1.31 fold enrichment (6-mer frequency, TF over GST control)"
